Reference: PubChem BioAssay (NCATS)
Records with an inconclusive call do not appear. A number with no mark means an inactive call. Calls follow the shape of the dose curve; as a rule, active = well fitted cell-killing curve with a large enough effect; inconclusive = small, poorly fitted or top-dose-only effect, or effect the other way; inactive = flat fitted curve, though single readings scatter.

Tested on: SKOV3
Assay: Primary qHTS to identify gynecologic anti-cancer compounds using libraries of approved drugs and bioactive compounds (AID 1345084); also: nearly all actives have a fitted effect of over 55% in size
Settings: Gynecologic cancer cell panel viability, ATPlite luminescence, 48 h; series mostly up to 57.5 µM; activity change, negative = cytotoxicity: at the top concentration
In short: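 Five-point cytotoxicity, 48 h drug exposure at 37 C, 5% CO2, on cells seeded 16 h beforehand. ATP content read by ATPlite luminescence.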
% is scaled to controls: 0 for no effect and ±100 for the full control effect.

SMILES | activity change, negative = cytotoxicity
C[C@@H]1N[C@H]2N(C1=O)c1ccccc1[C@@]2(O)C[C@@H]1C(=O)N[C@@H](C)c2nc3ccccc3c(=O)n21 | 0% [at 25.3 µM]
COC(=O)C1=CO[C@@H](O[C@@H]2O[C@H](CO)[C@@H](O)[C@H](O)[C@H]2O)[C@H]2[C@@H]1C=C[C@@]21C=C([C@H](C)O)C(=O)O1 | -2.4% [at 25.3 µM]
CC(C)C(NC(=O)c1ccc2ccccc2n1)C(=O)NC(CC(=O)O)C(=O)COc1c(F)cccc1F (centres undefined) | 6.48%
CC1CCCCN1S(=O)(=O)c1ccc(N2CCCC2=O)cc1 (centres undefined) | 19.3%
COc1cc2c(cc1OC)N1C(=O)C[C@]34C=CCN5CC[C@@H]2[C@@H](CC3)[C@]514 | -1.03% [at 38.5 µM]
C=C1CC2C(C)(CCC(=O)O)C(C(C)(C)O)CCC2(C)C2C(=O)OC(C)(C(=O)OC)C(=O)C12C (centres undefined) | -4.91% [at 25.3 µM]
CCc1ccc(Cc2ccc3c(c2)[C@]2(OC3)O[C@H](CO)[C@@H](O)[C@H](O)[C@H]2O)cc1 | 19%
OC[C@H]1O[C@@H](Oc2cc(O)c3c(c2)O[C@@H](c2ccc(O)cc2)[C@H](O)C3)[C@H](O)[C@@H](O)[C@@H]1O | 8.85% [at 25.3 µM]
CC[C@@](C)(Nc1ccnc(-c2c[nH]c3ncccc23)n1)C(=O)NCC(F)(F)F | 21.8%
CC1=C(C(=O)O)/C(=C/CO[C@@H]2O[C@H](COC(=O)/C=C/c3ccc(O)cc3)[C@@H](O)[C@H](O)[C@H]2O)C(O)C1 (some centres undefined) | 35.9% [at 25.3 µM]
C[C@H](CCC(=O)O)[C@H]1CC[C@H]2[C@@H]3C[C@H](O)[C@@H]4C[C@H](O)CC[C@]4(C)[C@H]3CC[C@]12C | 0%
CC1CC[C@]2(C(=O)O)CC[C@]3(C(=O)O)C(=CCC4[C@@]5(C)CC[C@H](O[C@@H]6O[C@H](CO)[C@@H](O)[C@H](O)[C@H]6O)C(C)(C)C5CC[C@]43C)C2C1C (some centres undefined) | 0% [at 25.3 µM]
CC(=O)N[C@@H](C(=O)O[C@H]1CCC(C)(C)[C@@H]2CCC3=C(COC3=O)[C@@]12C)C(C)C | -6.02% [at 38.5 µM]
CC1OC2OC(=O)C3(C)CC4=C(CO)C5=C(CC(=O)C4(C)C(C1=O)C23)C(C)(C)OC(=O)C5 (centres undefined) | 0% [at 25.3 µM]
CC1(C)CC2=C3C=CC4C5(C)CCC(O)C(C)(C)C5CCC4(C)C3(C)CCC2(C)C(O)C1 (centres undefined) | 9.27% [at 25.3 µM]
COc1cc(O)cc(C)c1C(=O)O[C@H]1[C@@H](OC(C)=O)[C@H](n2ccc(=O)[nH]c2=O)O[C@@H]1CO | 0% [at 25.3 µM]
Fc1ccc2nc(CCC#Cc3ccccn3)cn2c1 | 1.86%
C=C[C@H]1C(O[C@@H]2O[C@H](CO)[C@@H](O)[C@H](O)[C@H]2O)OC=C2C(=O)N3CCc4c([nH]c5ccccc45)C3CC21 (some centres undefined) | -14.6% [at 25.3 µM]
O=C1NC(=O)C(c2cn(-c3ccccc3)nc2-c2ccc(F)cc2)N1 (centres undefined) | -27.3%
CC(=O)OC1C(O)C2C(C)C3=CC(=O)OC3(O)CC2C2(C)CCCC(C)(CO)C12 (centres undefined) | 0.528% [at 25.3 µM]

SMILES | activity change, negative = cytotoxicity
O=C(NCc1cccc(O)c1)Nc1nc(-c2ccncc2)cs1 | -0.377%
CC1(O)CCCC2(C)C1CCC13CC(CO)C(CCC12)C3 (centres undefined) | -0.109%
CC1=CC2C(CC1OC1OC(CO)C(O)C(O)C1O)C(C)CC(=O)C2C(C)C (centres undefined) | -1.66% [at 38.5 µM]
CC(=O)O[C@@H]1C[C@@H](OC(C)=O)C(C)(C)/C=C/[C@H](C)[C@H](OC(C)=O)[C@@]2(O)C[C@H](C)[C@H](OC(=O)c3ccccc3)[C@@H]2/C=C/1C | 20.5% [at 25.3 µM]
O=C(NCc1cccc(O)c1)c1cc2cc(F)ccc2[nH]1 | 3.65%
COC1CC(O[C@H]2CC[C@@]3(C)C(CCC4C3[C@H](OC(C)=O)[C@@H](OC(=O)/C=C/c3ccccc3)[C@]3(C)C(C(C)=O)CC[C@]43O)C2)OC(C)C1OC1CC(OC)C(OC2CC(OC)C(OC3OC(C)C(OC4OC(CO)C(O)C(O)C4O)C(OC)C3O)C(C)O2)C(C)O1 (some centres undefined) | -2.84% [at 6.55 µM]
COc1cc(Br)c(S(=O)(=O)Nc2ccc(C(F)(F)F)c(O[C@@H]3CCN(C)C3)c2)cc1OC | 0%
COc1c2ccoc2cc2oc(CO[C@@H]3O[C@H](CO)[C@@H](O)[C@H](O)[C@H]3O)cc(=O)c12 | 4.03% [at 38.5 µM]
COC(=O)C1=COC(O[C@@H]2O[C@H](CO)[C@@H](O)[C@H](O)[C@H]2O)[C@H]2[C@@H]1[C@H](OC(=O)CCc1ccc(O)cc1)C[C@]2(C)O (some centres undefined) | -3.83% [at 25.3 µM]
COC(=O)N[C@H](C(=O)N1[C@@H]2CC[C@@H](C2)[C@H]1c1nc2ccc(-c3ccc4c(c3)C(F)(F)c3cc(-c5cnc([C@@H]6CCC7(CC7)N6C(=O)[C@@H](NC(=O)OC)C(C)C)[nH]5)ccc3-4)cc2[nH]1)C(C)C | -7.81% [at 25.3 µM]
CC(c1ncncc1F)C(O)(Cn1cncn1)c1ccc(F)cc1F (centres undefined) | 10.2%
O=C(OC[C@H]1O[C@H](O[C@]2(CO)O[C@H](CO)[C@@H](O)[C@@H]2O)[C@H](O)[C@@H](O)[C@@H]1O)c1ccccc1 | -1.11% [at 25.3 µM]
CC(C)(C)c1ccc(S(=O)(=O)Nc2ccc(Cl)cc2C(=O)c2cc[n+]([O-])cc2)cc1 | 1.63%
CC(CO)C1CCC2(C)CC3C(CO)CC(O)C3C(C)(O)C/C=C/12 (centres undefined) | 20.3% [at 38.5 µM]
CC12CCC3c4ccc(O)cc4CCC3C1CC(OC1OC(C(=O)O)C(O)C(O)C1O)C2O (centres undefined) | 20.1%
CCNCc1nc2c(N)nc3ccccc3c2n1CC(C)(C)O | 0%
OC[C@H]1O[C@@H](OCCc2ccccc2)[C@H](O[C@@H]2OC[C@](O)(CO)[C@H]2O)[C@@H](O)[C@@H]1O | 9.81% [at 25.3 µM]
COc1cc(C2Oc3c(OC)cc(CCCO)cc3C2CO)ccc1O[C@H]1O[C@H](C)[C@@H](O)[C@H](O)[C@@H]1O (some centres undefined) | -2.52% [at 25.3 µM]
COc1cc2c3c(cc4ccccc4c3c1O)NC2=O | -15.6%
